RORgamma inh – blocks mouse ROR gamma transcriptional activity. P51450. Drosophila S2 Gal4-RORgamma UAS-luciferase reporter, 20 h. Potency, µM (doses to about 53.6 µM), for the others: top-dose activity change, negative = inhibition, actives largely listed as inhibitors. 5.4% of 310,000 active. AID 2551; note: % is set by controls: 0 for no effect and ±100 for the full control effect; nearly all actives have a fitted effect of over 60% in size
Target sequence (P51450 whole entry, looked up, the tested form may be a part): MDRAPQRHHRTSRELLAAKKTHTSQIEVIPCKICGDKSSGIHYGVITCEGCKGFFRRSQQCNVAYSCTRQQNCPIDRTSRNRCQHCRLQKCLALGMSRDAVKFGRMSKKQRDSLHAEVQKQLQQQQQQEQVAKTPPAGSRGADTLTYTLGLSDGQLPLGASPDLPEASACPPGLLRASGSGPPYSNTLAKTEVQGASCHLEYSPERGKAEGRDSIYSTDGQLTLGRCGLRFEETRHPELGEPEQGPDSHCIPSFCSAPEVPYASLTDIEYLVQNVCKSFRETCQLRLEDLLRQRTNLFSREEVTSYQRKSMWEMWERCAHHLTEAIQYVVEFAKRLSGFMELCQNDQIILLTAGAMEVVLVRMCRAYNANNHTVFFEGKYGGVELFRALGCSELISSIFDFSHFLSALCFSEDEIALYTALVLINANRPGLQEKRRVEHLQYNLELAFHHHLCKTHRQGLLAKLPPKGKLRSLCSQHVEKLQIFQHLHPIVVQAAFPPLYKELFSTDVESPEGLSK
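In this cell-based reporter format, copper sulfate (700 uM final) drives Gal4–ROR gamma fusion expression from a metallothionein promoter in Drosophila Schneider cells; compounds preincubated 1 hr, reporter read after 20 hr at ambient temperature.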
Sfp inh – blocks B. subtilis Sfp PPTase activity. Biochemical Sfp PPTase activity, qHTS. Potency, µM, without a hit: largest response in the series, negative = inhibition, actives largely listed as inhibitors. AID 1490. Q9F4F7. 3.5% of 310,000 active;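 note: the enzyme is Sfp with the accession as filed and its product quenches rhodamine fluorescence; 0% = enzyme reaction without inhibitor and -100% = no enzyme wells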
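Compounds were incubated with enzyme (final 15 nM) for 15 min at room temperature before substrate addition started the reaction. Fluorescence at 525 nm excitation, 598 nm emission was recorded immediately and after 30 minutes.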
VP16 counter – inhibits Gal4-VP16 luciferase reporter, ROR gamma counter-screen; Potency, µM (titrated, usually from 53.6 µM), inactives show top-dose activity, negative = inhibition, hits mostly inhibitors; 3.5% of 310,000 active; Drosophila S2 Gal4-VP16 UAS-luciferase, luminescence, 20 h;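 note: Gal4-VP16 expression switched on by copper sulfate through the metallothionein promoter; % is set by controls: 0 for no effect and ±100 for the full control effect; nearly all actives have a fitted effect of over 50% in size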
ClpP mod – qHTS Assay for Activators of ClpP. ATP-dependent Clp protease proteolytic subunit (Bacillus subtilis (strain 168)), P80244. AID 651965, 2013. 1.9% of 340,000 active. purified B. subtilis ClpP, FRET peptide cleavage, 20 min. Potency, µM (titrated, usually from 57.5 µM), for the others: top-dose activity change, negative = active; active = well fitted falling curve with a large enough effect; inconclusive = small, poorly fitted or top-dose-only effect; inactive = no such curve, though single readings can be large or run the other way; note: the source files actives as falling curves though it sought activators and does not explain the sign; nearly all actives have a fitted effect of over 65% in size
Target sequence (P80244 whole entry, looked up): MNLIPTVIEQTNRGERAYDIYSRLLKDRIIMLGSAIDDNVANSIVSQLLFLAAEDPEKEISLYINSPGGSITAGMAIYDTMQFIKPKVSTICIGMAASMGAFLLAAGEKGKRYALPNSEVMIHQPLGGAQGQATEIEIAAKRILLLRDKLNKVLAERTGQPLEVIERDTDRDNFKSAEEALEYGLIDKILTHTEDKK
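Buffer: 100 mM Tris/HCl pH8, 100 mM KCl, 0.05% low protease BSA, 2.5% glycerol, 0.01% Tween-20. ClpP 10 microg/mL final; 20 min RT; delta FRET normalized to ADEP and DMSO controls.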
PINK1 expr mod – changes PINK1 expression; PINK1 immunofluorescence, high-content cytometry, 24 h; Potency, µM (series often up to 76.6 µM), without a hit: at the top dose activation (PINK1 increase), usual class: activators; 0.2% of 410,000 active; AID 624263; active = well fitted activation curve with a large enough effect; inconclusive = small, poorly fitted or top-dose-only effect; cell line not stated here; note: % of control where 0% means no effect; nearly all actives have a fitted effect of over 65% in size
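Readout is PINK1 immunofluorescence, quantified alongside mitochondrial, cell and nuclear markers by laser-scanning microplate cytometry. Cells from a stable line were exposed to compound titrations (5 concentrations) for 24 hours, with CCCP controls.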
Epigenetic derep – regulators of epigenetic silencing causing reporter derepression in mouse cells; Potency, µM (titrated, usually from 53.9 µM), for the others: at the highest dose GFP activation, most hits filed as activators; murine LDR cells, GFP reporter derepression, 30 h; AID 1865; 0.2% of 280,000 active; note: % of control where 0% means no effect; nearly all actives have a fitted effect of over 60% in size
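In this reporter-derepression format, murine cells bearing a silenced integrated CMV-GFP locus incubate with test compound (30 h, 37 C), then are washed and imaged; fluorescent objects of 20–120 um count as induced cells.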
Active calls of the source: *; [ ] = dose if it differs, or a comment. Most compounds without a hit are left out; they make up all but 8.1% or so of the library. Unless noted, calls come from the whole dose curve; as a rule, active = well fitted curve in the direction sought with a large enough effect; inconclusive = small, poorly fitted or top-dose-only effect, or another doubt; inactive = no such curve, though single readings can be large; an effect the other way counts as inactive or inconclusive. Potency is the fitted concentration of half-maximal effect.

Results for COC(=O)CN1C(C(=O)c2ccccc2)=C(OC(=O)c2ccc(C)cc2)c2ccccc2S1(=O)=O ?
ClpP mod: 0.0%; PINK1 expr mod: 3.1%; Epigenetic derep: -2.9%

How did Cc1csc(NC(=O)c2ccccc2)n1 do in these assays?
RORgamma inh: -80.7%; Sfp inh: 1.3%; VP16 counter: -14.2%; ClpP mod: -0.5%; PINK1 expr mod: 3.1%

What do the screens show for `Cc1ccc(NC(=O)CN2CCN(c3ccccn3)CC2)c(Cl)c1`?
RORgamma inh: inconclusive; Sfp inh: 79.4µM*; VP16 counter: 9.8%; ClpP mod: -4.2%; PINK1 expr mod: -1.4%; Epigenetic derep: -0.7%

What do the screens show for `CCN(Cc1ccccc1)S(=O)(=O)c1ccc(C(=O)N(CCCN(C)C)c2nc3cc(C)cc(C)c3s2)cc1`?
PINK1 expr mod: -1.6%

What do the screens show for `CN1CCc2c(sc(/N=C/c3ccco3)c2C(N)=O)C1`?
RORgamma inh: -1.5%; Sfp inh: 9.8%; VP16 counter: 1.2%; ClpP mod: 6.6%; PINK1 expr mod: -4.9%; Epigenetic derep: -3.5%

What do the screens show for `CC(=O)N1CCC(N(CCN2CCOCC2)C(=S)Nc2ccc(C)cc2)CC1`?
RORgamma inh: -1.3%; Sfp inh: 50.1µM*; VP16 counter: 6.6%; PINK1 expr mod: 1.4%; Epigenetic derep: 1.6%

How did CCNC(=S)N/N=C1\C(=O)c2cccc3cccc1c23 do in these assays?
RORgamma inh: 3.16µM*; Sfp inh: 5.8%; VP16 counter: 4.47µM*; ClpP mod: 1.7%; PINK1 expr mod: 1.2%; Epigenetic derep: 1.7%

How did CC1=NN(C(N)=S)C(=O)C1N=Nc1ccccc1C (centres undefined) do in these assays?
RORgamma inh: 0.1µM*; Sfp inh: -3.3%; VP16 counter: 0.0447µM*; ClpP mod: 0.0%; PINK1 expr mod: -1.1%; Epigenetic derep: -2.0%

What do the screens show for `COc1ccc2c(c1)CCC2=O`?
ClpP mod: 0.4%; PINK1 expr mod: 0.9%

How did COc1cccc(CNC(=O)Cc2c(C)c3ccc(OC)c(C)c3oc2=O)c1 do in these assays?
ClpP mod: 4.1%; PINK1 expr mod: -0.1%; Epigenetic derep: -1.9%

Results for NC(=S)N/N=C/c1cccc(O)c1O ?
RORgamma inh: 7.08µM*; Sfp inh: 15.2%; VP16 counter: inconclusive; PINK1 expr mod: 0.6%; Epigenetic derep: -1.1%

What do the screens show for `Cc1ccc(-c2c[nH]c(=S)n2-c2ccccc2F)cc1`?
RORgamma inh: 1.58µM*; Sfp inh: -23.0%; VP16 counter: 5.01µM*; PINK1 expr mod: 1.0%; Epigenetic derep: -2.5%

Results for C=C(C)COc1ccc2c(CC)cc(=O)oc2c1 ?
RORgamma inh: inconclusive; Sfp inh: 56.2µM*; VP16 counter: 4.6%[10 µM]; ClpP mod: 4.1%; PINK1 expr mod: 0.6%; Epigenetic derep: -0.9%[10.1 µM]

How did CCOC(=O)c1cc(S(=O)(=O)Nc2c(C)cc(C)cc2C)[nH]n1 do in these assays?
ClpP mod: 1.0%; PINK1 expr mod: 0.6%; Epigenetic derep: -2.5%

What do the screens show for `CCOc1ccc(N2C(=O)CC(NCC#N)C2=O)cc1` (centres undefined)?
RORgamma inh: inconclusive; Sfp inh: 56.2µM*; VP16 counter: inconclusive; ClpP mod: 0.4%; PINK1 expr mod: -0.9%

What do the screens show for `Cc1cc(Cl)ccc1NNC(N)=S`?
RORgamma inh: inconclusive; Sfp inh: 50.1µM*; VP16 counter: inconclusive; ClpP mod: -1.1%; PINK1 expr mod: 0.6%; Epigenetic derep: 1.6%

How did C=C(C)C(=O)OC do in these assays?
RORgamma inh: -8.2%; VP16 counter: -6.9%

What do the screens show for `COC(=O)NC(CC(C)=O)c1ccc(F)cc1` (centres undefined)?
RORgamma inh: 26.1%[10 µM]; Sfp inh: 22.0%; VP16 counter: 2.7%[10 µM]; Epigenetic derep: 0.0%[10.1 µM]

What do the screens show for `COC(=O)c1ccc(COC(=O)c2[nH]c(C)c(C(C)=O)c2C)o1`?
RORgamma inh: inconclusive; Sfp inh: 1.8%; VP16 counter: 7.94µM*; ClpP mod: -0.4%; PINK1 expr mod: 0.6%; Epigenetic derep: 1.7%

Results for Cc1ccc(C(=O)CC(=O)c2cc(Cl)ccc2O)cc1 ?
RORgamma inh: inconclusive; Sfp inh: 26.0%; VP16 counter: 10µM*; ClpP mod: 9.3%; PINK1 expr mod: 8.5%[38.3 µM]; Epigenetic derep: 0.8%

Results for CC1=NN(C(N)=S)C(=O)C1N=Nc1c(C)cc(C)cc1C (centres undefined) ?
RORgamma inh: 0.501µM*; Sfp inh: -6.5%; VP16 counter: 1.78µM*; ClpP mod: 5.5%; PINK1 expr mod: 0.2%; Epigenetic derep: -3.0%

What do the screens show for `CCCCc1cc(=O)oc2cc(OCC(=O)NCc3ccccn3)c(Cl)cc12`?
RORgamma inh: -7.7%; Sfp inh: 19.6%; VP16 counter: -10.2%; ClpP mod: -8.8%; PINK1 expr mod: -1.5%

Results for O=C(/C=C/c1ccc([N+](=O)[O-])cc1)NCc1ccccn1 ?
RORgamma inh: 27.4%; Sfp inh: 9.2%; VP16 counter: -1.2%; ClpP mod: -2.0%; PINK1 expr mod: -2.7%; Epigenetic derep: -4.8%

Results for FC(F)(F)c1cccc(NC(=S)NC2CCCC2)c1 ?
RORgamma inh: 5.01µM*; Sfp inh: 0.8%; VP16 counter: 8.91µM*; ClpP mod: 2.1%; PINK1 expr mod: inconclusive; Epigenetic derep: 0.0%

Results for CCNC(=S)N(Cc1ccco1)Cc1cc2cc3c(cc2[nH]c1=O)OCCO3 ?
RORgamma inh: inconclusive; Sfp inh: -6.3%; VP16 counter: 4.4%; ClpP mod: 28.2µM*; PINK1 expr mod: 1.5%; Epigenetic derep: 0.0%

How did CC(Oc1ccc(F)cc1)C(=O)N1CCC(c2nc3ccccc3s2)CC1 (centres undefined) do in these assays?
ClpP mod: -2.4%; PINK1 expr mod: 2.3%; Epigenetic derep: -1.6%

Results for N#Cc1c[nH]n2c(NC3CCCCC3)c(-c3ccc(F)cc3)nc12 ?
ClpP mod: -1.8%; PINK1 expr mod: 0.0%; Epigenetic derep: -1.3%

Results for CN(CCO)C(=O)c1cn(C2CCN(Cc3ccc(C(F)(F)F)cc3)CC2)nn1 ?
PINK1 expr mod: -0.1%

Results for O=C(c1ccc(N2CCC(NCCCn3ncc4ccccc43)CC2)cc1)N1CCc2ccccc2C1 ?
PINK1 expr mod: 0.7%
